HT1080 IDH1KD tx: HT-1080 IDH1 knockdown cell toxicity (counter line); 360,000 compounds, 2% hits; HT-1080 IDH1 knockdown viability, ATP luminescence, 48 h; Potency, µM (top dose mostly 46.1 µM), hits mostly cytotoxic
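CellTiter-Glo luminescence after 48 h compound exposure at 37 degrees C of IDH1-knockdown HT-1080 cells in 5% FBS RPMI. %Activity scaled between DMSO wells and cell-free media wells, with curves fitted and assigned curve classes.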
TGFb inhibitor: inhibitors of TGF-b signaling; HepG2 CAGA-GFP TGF-b/SMAD3 reporter, GFP fluorescence, 18 h; TGF-beta stimulated, 500 pg/mL final; Potency, µM (highest dose often 46.1 µM), hits mostly inhibitors; 410,000 compounds, 1.2% hits; AID 588855; note: nearly all actives have a fitted effect of over 65% in size
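Per well, imaged GFP fluorescence of HEPG2 CAGA-GFP cells gives the signal; cells get compound, then TGF-beta (500 pg/mL final), 18 h at 37 degrees C; %Activity versus -TGF-beta and +DMSO controls.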
HT1080-NT tox: kills 2HG-producing HT-1080-NT fibrosarcoma cells | HT-1080-NT fibrosarcoma viability, CellTiter-Glo ATP luminescence, 48 h | Potency, µM (highest dose often 46.1 µM), actives largely listed as cytotoxic | 360,000 compounds, 1.6% hits | AID 686970;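 note: NT is the 2HG producing partner of a matched IDH1 knockdown line; nearly all actives have a fitted effect of over 55% in size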
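Toxicity toward the 2HG-producing NT line was scored as %Activity, normalised to DMSO and no-cell wells, from CellTiter-Glo luminescence after 48 hours' treatment.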
DT40 TDP1 no CPT: qHTS for Inhibitors of human tyrosyl-DNA phosphodiesterase 1 (TDP1): qHTS in cells in absence of CPT. DT40 Tdp1-/- hTDP1 cells, no CPT, ATP luminescence, 48 h. 420,000 compounds, 15% hits. Potency, µM (highest dose often 46.2 µM), usual class: inhibitors. AID 686978, 2013; note: nearly all actives have a fitted effect of over 55% in size
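No-CPT arm: Tdp1-/-;hTDP1 DT40 cells (400/well) plus compounds, incubated ≥48 hr at 37 °C. Readout CellTiter-Glo luminescence.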
HepG2 viability: kills HepG2 cells in TGF-b inhibitor counter-screen; HepG2 CAGA-GFP viability, ATP luminescence, 18 h; Potency, µM (highest dose often 46.1 µM), most hits filed as cytotoxic; 410,000 compounds, 0.76% hits; AID 588856
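CellTiter-Glo luminescence gave cytotoxicity after 18 hours at 37 degrees C. The cells were HepG2 CAGA-GFP in 1% FBS DMEM, stimulated with 500 pg/mL TGF-beta after compound addition. %Activity was normalised to no-cell wells (complete cell-killing) and DMSO (no toxicity), and curves were fitted and classified.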
TDP1 cell CPT: growth inhibition of DT40 Tdp1-/-;hTDP1 cells with camptothecin (screen for TDP1 inhibitors); AID 686979; Potency, µM (top dose mostly 46.2 µM), usual class: inhibitors; 420,000 compounds, 12% hits; chicken DT40 Tdp1-/-;hTDP1 cells + 20 nM CPT, ATP luminescence, 48 h; note: nearly all actives have a fitted effect of over 55% in size
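Cell growth measured by CellTiter-Glo luminescence after a minimum 48 h, 37 C compound exposure with 20 nM CPT in Tdp1-knockout DT40 cells stably expressing hTDP1, seeded 400/well; qHTS titration format.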
Hits are given with their value. This is a sample that favours compounds with a hit; in the whole collection about 17% have one here. Calls come from the whole dose curve; as a rule, active = well fitted curve in the direction sought with a large enough effect; inconclusive = small, poorly fitted or top-dose-only effect, or another doubt; inactive = no such curve, though single readings can be large; an effect the other way counts as inactive or inconclusive.

Screening OCc1ccccc1SSc1ccccc1CO returned HT1080 IDH1KD tx inconclusive, TGFb inhibitor inconclusive, HT1080-NT tox inconclusive, DT40 TDP1 no CPT 3.3µM, HepG2 viability inactive and TDP1 cell CPT 2.3µM.
COc1ccccc1C1CC(c2ccco2)=NN1S(C)(=O)=O (stereo not drawn) was read as HT1080 IDH1KD tx inactive, TGFb inhibitor inactive, HT1080-NT tox inactive, DT40 TDP1 no CPT inconclusive, HepG2 viability inactive and TDP1 cell CPT 20.6µM.
Screening COc1ccc(CC(=O)Nc2cccc(S(=O)(=O)N3CCCCCC3)c2)cc1OC returned HT1080 IDH1KD tx inactive, TGFb inhibitor inconclusive, HT1080-NT tox inactive, DT40 TDP1 no CPT 7.3µM, HepG2 viability inactive and TDP1 cell CPT 6.5µM.
CC(=NNc1ccc([N+](=O)[O-])cn1)c1ccc(N)cc1 was read as HT1080 IDH1KD tx inactive, TGFb inhibitor inactive, HT1080-NT tox inactive, DT40 TDP1 no CPT inconclusive, HepG2 viability inactive and TDP1 cell CPT inconclusive.
CC(NC(=S)Nc1ccc(S(=O)(=O)N2CCOCC2)cc1)C1CC2CCC1C2 (stereo not drawn) was read as HT1080 IDH1KD tx inconclusive, TGFb inhibitor inconclusive, HT1080-NT tox inconclusive, DT40 TDP1 no CPT 29.1µM, HepG2 viability inactive and TDP1 cell CPT inconclusive.
For COc1ccc(-c2cc3nc(C)cc(C)n3n2)cc1 the results were HT1080 IDH1KD tx inactive, TGFb inhibitor inactive, HT1080-NT tox inactive, DT40 TDP1 no CPT inactive, HepG2 viability inactive and TDP1 cell CPT inactive.
CCCCn1c(CN(Cc2ccccc2)Cc2ccccc2)nc2c1c(=O)n(C)c(=O)n2C was read as HT1080 IDH1KD tx inactive, TGFb inhibitor inactive, HT1080-NT tox inactive, DT40 TDP1 no CPT 18µM, HepG2 viability inactive and TDP1 cell CPT 13µM.
`CCSc1nc(-c2ccccc2)nc(C(Cl)Cl)n1` gave HT1080 IDH1KD tx inconclusive, TGFb inhibitor 5.62µM, HT1080-NT tox inconclusive, DT40 TDP1 no CPT 8.2µM, HepG2 viability 7.08µM and TDP1 cell CPT 1.84µM.
Screening O=C(NCC(F)(F)F)[C@H]1O[C@@H](n2ccc(=O)[nH]c2=O)[C@H](O)[C@@H]1O returned HT1080 IDH1KD tx inactive, TGFb inhibitor inactive, HT1080-NT tox inactive, DT40 TDP1 no CPT inactive, HepG2 viability inactive and TDP1 cell CPT inactive.
Screening Cn1nc(C(F)(F)F)c2cc(NC(=O)OCc3ccc(F)cc3)sc21 returned HT1080 IDH1KD tx inconclusive, TGFb inhibitor inconclusive, HT1080-NT tox inactive, DT40 TDP1 no CPT inactive, HepG2 viability inactive and TDP1 cell CPT inactive.
For CCc1ccc(-c2nn(CC(=O)NC3CCCCC3)c3c2cnc2ccc(OC)cc23)cc1 the results were TGFb inhibitor inactive, DT40 TDP1 no CPT 5.8µM, HepG2 viability inactive and TDP1 cell CPT 5.8µM.
O=S(=O)(/C=C/c1ccccc1)Oc1ccccc1 was read as HT1080 IDH1KD tx inconclusive, TGFb inhibitor inconclusive, HT1080-NT tox inconclusive, DT40 TDP1 no CPT 16µM, HepG2 viability inactive and TDP1 cell CPT 26µM.
Screening Cc1csc(NC(=O)CSc2nncc(=O)n2N)n1 returned HT1080 IDH1KD tx inactive, TGFb inhibitor inactive, HT1080-NT tox inactive, DT40 TDP1 no CPT inactive, HepG2 viability inactive and TDP1 cell CPT inactive.
Screening O=C(c1ccco1)N1CCN(c2ccc(F)cc2)CC1 returned HT1080 IDH1KD tx inactive, TGFb inhibitor inactive, HT1080-NT tox inactive, DT40 TDP1 no CPT inactive, HepG2 viability inactive and TDP1 cell CPT inconclusive.
`COc1ccc(-n2c(C)cc(/C=C3\SC(=S)N(Cc4ccco4)C3=O)c2C)cc1` gave HT1080 IDH1KD tx inactive, TGFb inhibitor inactive, HT1080-NT tox inactive, DT40 TDP1 no CPT inconclusive, HepG2 viability inactive and TDP1 cell CPT inconclusive.
`CCNc1ncc2ncc(=O)n(C[C@H]3CCCO3)c2n1` gave DT40 TDP1 no CPT 21µM and TDP1 cell CPT 12µM.
CC1CCCCN1C(=O)c1ccc(C(=O)Nc2ccc(F)cc2)cc1 (stereo not drawn) was read as HT1080 IDH1KD tx inactive, TGFb inhibitor inconclusive, HT1080-NT tox inactive, DT40 TDP1 no CPT inconclusive, HepG2 viability inactive and TDP1 cell CPT inactive.
`O=C(Cn1c(=O)cnc2ccccc21)NC1CCC(O)CC1` (stereo not drawn) gave HT1080 IDH1KD tx inactive, TGFb inhibitor inactive, HT1080-NT tox inactive, DT40 TDP1 no CPT inactive, HepG2 viability inactive and TDP1 cell CPT inactive.
`Cc1ccc(C)c(S(=O)(=O)N2CCN(C(=O)c3ccc(OCc4c(C)noc4C)cc3)CC2)c1` gave HT1080 IDH1KD tx inactive, TGFb inhibitor inactive, HT1080-NT tox inactive, DT40 TDP1 no CPT inconclusive, HepG2 viability 14.1µM and TDP1 cell CPT inconclusive.
`O=C(Nc1ccc(Cl)cc1Cl)[C@@H]1CC=C[C@@H]2CCN(Cc3ccccc3)C(=O)[C@@H]21` gave TGFb inhibitor inactive, DT40 TDP1 no CPT inconclusive, HepG2 viability inactive and TDP1 cell CPT 10µM.
For Cc1cncn1CCc1nc2c3ccccc3nc(SCC(=O)Nc3cccc(Cl)c3)n2n1 the results were HT1080 IDH1KD tx inactive, TGFb inhibitor inconclusive, HT1080-NT tox inactive, DT40 TDP1 no CPT 7.3µM, HepG2 viability inactive and TDP1 cell CPT 18µM.
For Cc1ccc(C)c(NC(=O)CN(C)S(=O)(=O)c2ccccc2)c1 the results were HT1080 IDH1KD tx inactive, TGFb inhibitor inactive, HT1080-NT tox inactive, DT40 TDP1 no CPT inactive, HepG2 viability inactive and TDP1 cell CPT inactive.
`CCc1nnc(NC(=O)CSc2nnc(CNc3ccc(C)cc3)n2C)s1` gave HT1080 IDH1KD tx inactive, TGFb inhibitor inactive, HT1080-NT tox inactive, DT40 TDP1 no CPT inactive, HepG2 viability inactive and TDP1 cell CPT inactive.
`O=C(OCC(=O)N1CCN(C(=O)c2ccco2)CC1)c1cccc(F)c1` gave HT1080 IDH1KD tx inactive, TGFb inhibitor inactive, HT1080-NT tox inactive, DT40 TDP1 no CPT inactive, HepG2 viability inactive and TDP1 cell CPT inactive.
Screening O=C(C[n+]1cc(Br)cc2ccccc21)c1ccc(Br)cc1 returned HT1080 IDH1KD tx inactive, TGFb inhibitor inconclusive, HT1080-NT tox inactive, DT40 TDP1 no CPT inconclusive, HepG2 viability inactive and TDP1 cell CPT inconclusive.
Screening O=C(NC12CC3CC(CC(C3)C1)C2)c1ccccc1 returned HT1080 IDH1KD tx inactive, TGFb inhibitor inactive, HT1080-NT tox inactive, DT40 TDP1 no CPT inactive, HepG2 viability inactive and TDP1 cell CPT inactive.
